This is an account of results in PubChem BioAssay.

Calls of active or inactive are those of the source. Unless noted, the rule behind the calls is not given here.

Assay [1] in a line: compound effects on lung adenocarcinoma cell viability – A549, calcein-AM fluorescence, 48 h, basal, profiling panel (AID 1162). Note: test concentration not given here. The conditions noted are these: higher = more signal.
Assay [2] can be described thus: compound effects on differentiated 3T3-L1 adipocyte viability – cell-based, 3T3-L1 adipocytes, calcein-AM fluorescence, 48 h, basal, profiling panel (AID 1163). Note: test concentration not given here. The following applies: 3T3-L1 adipocytes viability, higher = more signal.
A short description of assay [3]: compound effects on hepatocellular carcinoma cell viability – HepG2, calcein-AM fluorescence, 48 h, basal, profiling panel (AID 1164). Note: test concentration not given here. The following applies: higher = more signal.
Assay [4] in a line: compound effects on multiple myeloma cell viability – MM1S, calcein-AM fluorescence, 48 h, basal, profiling panel (AID 1165).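 Note: viability of MM1S multiple myeloma cells under basal unstimulated conditions; test concentration not given here.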 The following applies: higher = more signal.
Assay [5] can be described thus: calcein-AM signal in unstimulated myeloma cells – cell-based, calcein-AM fluorescence, 48 h, PK04 Diversity Set, profiling panel (AID 1166).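 Note: cells grown under basal conditions without added stimulus; test concentration not given here.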 The following applies: RPMI8226 myeloma viability, higher = more signal.
Assay [6] is described as follows: JC-1 mitochondrial signal, unstimulated HepG2 cells – cell-based, JC-1 fluorescence, 24 h, 100 nL compound, profiling panel (AID 1167). Note: test concentration not given here. The following applies: HepG2 mitochondrial potential, higher = more signal.
Assay [7] in a line: JC-1 mitochondrial signal, unstimulated adipocytes – cell-based, JC-1 fluorescence, 3T3-L1 adipocytes, 24 h, 100 nL compound, profiling panel (AID 1168). Note: test concentration not given here. The following applies: JC-1 mitochondrial fluorescence, higher = more signal, called active from +8 up or from −8 down.
A short description of assay [8]: JC-1 mitochondrial signal, unstimulated myeloma cells – cell-based, JC-1 fluorescence, RPMI8226, 24 h, 100 nL compound, profiling panel (AID 1169). Note: test concentration not given here. The following applies: JC-1 mitochondrial potential fluorescence, higher = more signal.
Assay [9] can be described thus: JC-1 mitochondrial signal, unstimulated MM1S myeloma – cell-based, JC-1 fluorescence, 24 h, 100 nL compound, profiling panel (AID 1170). Note: test concentration not given here. The conditions noted are these: MM1S mitochondrial potential, higher = more signal.
Assay [10] can be described thus: resazurin metabolic signal in A549 cells – cell-based, resazurin fluorescence, 24 h, PK04 Diversity Set, profiling panel (AID 1171). Note: test concentration not given here. The conditions noted are these: A549 viability, higher = more signal, called active from +8 up or from −8 down. (In general: The colour change of resazurin is a common sign of viable cells or microbes.)
Assay [11] is described as follows: resazurin metabolic signal in HepG2 cells – cell-based, resazurin fluorescence, 24 h, PK04 Diversity Set, profiling panel (AID 1172). Note: test concentration not given here. The conditions noted are these: HepG2 viability, higher = more signal.
A short description of assay [12]: budding yeast growth changes without added modifier – OD600, strain BY4716, 24 h, basal condition, primary screen (AID 1173). The conditions noted are these: S. cerevisiae BY4716 growth, OD600, 24 h; higher = more signal, called active from +8 up or from −8 down.
Assay [13] is described as follows: viability profiling in MM1S myeloma cells – cell-based, resazurin fluorescence, basal, 24 h, PK04 Diversity Set, profiling panel (AID 1174). Note: test concentration not given here. The following applies: higher = more signal, called active from +8 up or from −8 down.
The target of assay [14] is Dihydroorotate dehydrogenase (quinone), mitochondrial (Plasmodium falciparum (isolate 3D7)) (UniProt Q08210). As to the kind of experiment: inhibition of P. falciparum DHODH – biochemical, C-terminal His tag, absorbance 600 nm, primary screen (AID 1175).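 Note: recombinant parasite enzyme with a five histidine tag at its C terminus; test concentration not given here.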 The conditions noted are these: PfDHODH enzyme, DCIP absorbance 600 nm; higher = more signal, called active from +8 up or from −8 down.

Assay [15] can be described thus: inhibition of PAO1 biofilm formation – strain PAO1, LB-PBS medium, absorbance 600 nm, primary screen (AID 1176). Note: test concentration not given here. The following applies: P. aeruginosa PAO1 growth/biofilm, A600, 12 h; higher = more signal.
The nature of assay [16]: growth modulation of vineyard yeast isolate – strain RM11-1a, OD600, basal, 24 h, primary screen (AID 1177).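 Note: cultures grown under basal conditions with no added stressor; test concentration not given here.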 The conditions noted are these: S. cerevisiae RM11-1a growth, OD600, 24 h; higher = more signal, called active from +8 up or from −8 down.
The nature of assay [17]: growth of efflux-deficient E. coli DRC39 – strain DRC39, OD650, 24 h, E. coli filamentation inducers, primary screen (AID 1178).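 Note: growth measured as culture turbidity by optical density at 650 nm; test concentration not given here.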 The following applies: E. coli DRC39 acrAB, higher = more signal, called active from +8 up or from −8 down.
A short description of assay [18]: growth of efflux-deficient E. coli DRC39 – strain DRC39, OD650, 48 h, E. coli filamentation inducers, primary screen (AID 1179).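 Note: screen aims at cell division blockers that make cells filament.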 The conditions noted are these: E. coli DRC39 delta-acrAB growth, higher = more signal, called active from +8 up or from −8 down.
Assay [19] in a line: viability profiling in RPMI8226 myeloma cells – cell-based, resazurin fluorescence, basal, 24 h, PK04 Diversity Set, profiling panel (AID 1180).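 Note: RPMI8826 multiple myeloma cell line at 5000 cells per well; test concentration not given here.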 The conditions noted are these: higher = more signal.
In assay [20] the target is E3 ubiquitin-protein ligase XIAP (Homo sapiens) (UniProt P98170). As to the kind of experiment: small molecules binding XIAP protein – biophysical, small-molecule microarray, fluorescence 635 nm, primary screen (AID 1181).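 Note: score merges 667 nm emission and signal to noise over triplicate slides.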 The following applies: higher = more signal.
Chain of E3 ubiquitin-protein ligase XIAP (Homo sapiens) (P98170 whole entry, looked up): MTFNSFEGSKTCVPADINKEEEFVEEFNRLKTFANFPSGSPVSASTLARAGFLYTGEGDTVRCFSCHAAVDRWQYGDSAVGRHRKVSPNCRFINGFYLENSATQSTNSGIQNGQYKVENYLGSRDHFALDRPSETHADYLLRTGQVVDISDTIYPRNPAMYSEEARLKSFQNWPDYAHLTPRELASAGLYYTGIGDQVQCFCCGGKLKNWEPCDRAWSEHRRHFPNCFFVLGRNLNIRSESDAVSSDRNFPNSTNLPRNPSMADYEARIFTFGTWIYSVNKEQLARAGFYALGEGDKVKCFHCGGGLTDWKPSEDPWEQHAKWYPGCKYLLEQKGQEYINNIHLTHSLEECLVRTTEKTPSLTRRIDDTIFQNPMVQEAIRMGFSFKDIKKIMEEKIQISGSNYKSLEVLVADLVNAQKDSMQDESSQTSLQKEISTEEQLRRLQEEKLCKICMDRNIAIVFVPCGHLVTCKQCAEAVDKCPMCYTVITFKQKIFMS

Chain of Dihydroorotate dehydrogenase (quinone), mitochondrial (Plasmodium falciparum (isolate 3D7)) (Q08210 whole entry, looked up): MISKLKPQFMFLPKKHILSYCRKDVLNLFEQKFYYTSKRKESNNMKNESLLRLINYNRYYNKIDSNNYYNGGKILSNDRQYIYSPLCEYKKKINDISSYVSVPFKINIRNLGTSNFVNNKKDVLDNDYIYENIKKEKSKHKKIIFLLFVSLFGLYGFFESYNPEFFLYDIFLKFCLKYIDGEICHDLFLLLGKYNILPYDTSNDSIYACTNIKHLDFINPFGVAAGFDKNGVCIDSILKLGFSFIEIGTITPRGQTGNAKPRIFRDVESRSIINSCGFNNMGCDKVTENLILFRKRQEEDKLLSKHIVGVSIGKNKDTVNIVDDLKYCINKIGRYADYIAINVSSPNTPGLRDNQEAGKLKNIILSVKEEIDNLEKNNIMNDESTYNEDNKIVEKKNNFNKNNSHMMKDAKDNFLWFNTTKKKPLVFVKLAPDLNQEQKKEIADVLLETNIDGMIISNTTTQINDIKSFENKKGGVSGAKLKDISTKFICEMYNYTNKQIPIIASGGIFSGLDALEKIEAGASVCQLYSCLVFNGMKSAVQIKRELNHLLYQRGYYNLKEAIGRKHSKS

For the compound `O=C1C[C@@H](O)[C@@H](O)[C@@H]2[C@@H]3C(=O)N(Cc4ccccc4)C(=O)[C@@H]3CC[C@H]12`, the z-score in [1] was -0.801; in [2], 0.241; in assay [3], 0.175; in assay [4], -0.0999; in [5], 0.549; in assay [6], -0.511. For the same compound, the z-score in [7] is -0.919 (inactive); in [8], 0.0436; in [9], -0.281; in [10], -0.673 (inactive); in [11], -0.252; in assay [12], -0.425 (inactive). Further, the z-score in assay [13] is -0.136 (inactive); in assay [15], 0.188 (inactive); in assay [16], -0.163 (inactive); in assay [17] it was -0.418 (inactive); in assay [18] it was -0.779 (inactive); in assay [19] it was -0.14. The composite z-score in assay [14] is 0.318 (inactive); in [20], 0.468.
Regarding `CON=C[C@@H](OC)[C@H](C)C=CCC(=O)OC`, the z-score was -0.0933 in assay [1]; -0.105 in assay [2]; 0.262 in assay [3]; 0.253 in assay [4]; 0.205 in assay [5]; -0.34 in assay [6]. Also, the z-score in assay [7] was -1.2 (inactive); in [8] it was 0.673; in assay [9], 0.856; in [10], 0.213 (inactive); in assay [11], 0.0392; in assay [12], -0.117 (inactive). Also, the z-score in assay [13] was 0.293 (inactive); in assay [15], 0.0738 (inactive); in assay [16], -0.557 (inactive); in assay [17], -0.311 (inactive); in assay [18] it was -2.25 (inactive); in assay [19], -0.274. Also, the composite z-score in assay [14] was -0.241 (inactive); in [20], -0.162.
For `COC(=O)CC=C[C@@H](C)[C@@H](C=NOC(C)CN1CCCCc2nc(C)c(C)cc21)OC` (stereo not given in full), the z-score is -0.165 in assay [1]; -0.213 in assay [2]; -0.0272 in assay [3]; -1.74 in assay [4]; -0.444 in assay [5]; -0.254 in assay [6]. In addition, the z-score in assay [7] was -0.142 (inactive); in assay [8], -0.497; in [9] it was 0.444; in [10], 0.0399 (inactive); in assay [11], -0.264; in assay [12], -0.927 (inactive). The z-score in [13] is 0.0144 (inactive); in assay [15], -0.0417 (inactive); in assay [16], -0.46 (inactive); in [17] it was 0.324 (inactive); in assay [18] it was 0.257 (inactive); in [19], -0.0511. In addition, the composite z-score in assay [14] is 0.244 (inactive); in assay [20] it was -0.459.
As for `CCN1C(=O)[C@H]2[C@@H]3C(=CC[C@H]2C1=O)C(=O)[C@H]1O[C@H]1[C@H]3O`, the z-score was -0.163 in assay [1]; 0.634 in [2]; -0.929 in assay [3]; -3.04 in assay [4]; -3.9 in assay [5]; -2.06 in [6]. Moreover, the z-score is 0.772 (inactive) in assay [7]; -0.991 in assay [8]; -2.82 in assay [9]; -1.17 (inactive) in [10]; -1.22 in assay [11]; -1.12 (inactive) in [12]. Further, the z-score was -5.38 (inactive) in [13]; -0.978 (inactive) in assay [15]; -0.628 (inactive) in assay [16]; -0.615 (inactive) in assay [17]; -0.788 (inactive) in [18]; -2.17 in assay [19]. For the same compound, the figures for the composite z-score in [14] and in assay [20] were -0.0207 (inactive) and 0.334, respectively.
Take `COC(=O)[C@H](CCSC)NC(=O)CC=C[C@@H](C)CO`: the z-score in [1] was -0.493; in assay [2], -0.169; in [3], 0.0826; in [4] it was -1.12; in assay [5] it was -0.581; in [6] it was 0.705. The z-score in assay [7] was -0.645 (inactive); in [8], -0.545; in assay [9], -1.62; in [10], -0.812 (inactive); in assay [11] it was -0.838; in assay [12], 0.0957 (inactive). Besides, the z-score in assay [13] is 0.311 (inactive); in assay [15], -0.895 (inactive); in assay [16] it was 0.489 (inactive); in assay [17], -1.07 (inactive); in [18], -0.576 (inactive); in assay [19], 0.475. Besides, the composite z-score is 0.521 (inactive) in assay [14] and 0.262 in assay [20].
`CC(C)=CCCC(C)=CCON=C1C[C@@H](O)[C@@H](O)[C@@H]2[C@@H]3C(=O)N(c4cccc(Oc5ccccc5)c4)C(=O)[C@@H]3CC[C@H]12`: the z-score in assay [1] was 0.0267; in assay [2], -0.796; in assay [3], 0.285; in assay [4], -1.97; in [5], 0.504; in assay [6] it was -0.253. For the same compound, the z-score in assay [7] was 0.496 (inactive); in assay [8], -0.203; in [9], -0.907; in assay [10], 0.533 (inactive); in assay [11], 1.05; in assay [12], 0.681 (inactive). Moreover, the z-score in assay [13] is 0.674 (inactive); in assay [15], -0.0849 (inactive); in assay [16], 0.668 (inactive); in assay [17], 0.599 (inactive); in [18] it was 0.15 (inactive); in [19], 0.157. Further, the composite z-score in [14] was -0.141 (inactive); in [20], -0.102.
